# Source: ChEMBL document CHEMBL2218924, “A broad activity screen in support of a chemogenomic map for kinase signalling research and drug discovery” (Biochem J, 2013)
# Biological target: T1, Serine/threonine-protein kinase STK11 (Homo sapiens) (UniProt Q15831)
# T1 sequence (whole entry): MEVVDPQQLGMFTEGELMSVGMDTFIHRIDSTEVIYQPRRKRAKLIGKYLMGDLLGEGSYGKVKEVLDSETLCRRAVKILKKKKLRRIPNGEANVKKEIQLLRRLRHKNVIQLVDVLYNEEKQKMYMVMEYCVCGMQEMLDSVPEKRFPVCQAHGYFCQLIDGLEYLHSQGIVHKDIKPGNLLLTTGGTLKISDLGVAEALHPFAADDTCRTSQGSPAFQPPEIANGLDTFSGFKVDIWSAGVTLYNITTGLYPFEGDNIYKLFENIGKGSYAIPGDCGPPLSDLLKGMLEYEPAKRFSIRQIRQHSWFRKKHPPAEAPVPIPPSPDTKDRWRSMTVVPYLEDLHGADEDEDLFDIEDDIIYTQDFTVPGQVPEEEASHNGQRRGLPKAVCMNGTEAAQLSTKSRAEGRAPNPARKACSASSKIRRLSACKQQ
# Conditions: at 10 µM
row,SMILES,residual activity
1,CCN(CC)CCCCN1c2ccccc2Oc2ccc(Cl)cc21,94%
2,O=C1NC(=O)c2cc(Nc3ccc(F)cc3)c(Nc3ccc(F)cc3)cc21,93%
3,COc1cccc(-c2cc(=O)c3ccccc3o2)c1N,100%
4,Cc1cccc(-c2[nH]c(C(C)(C)C)nc2-c2ccc3c(c2)OCO3)n1,101%
5,N#C/C(=C(\N)Sc1ccc(N)cc1)c1ccccc1C(F)(F)F,93%
6,COc1cc2ncnc(Nc3ccc(O)c(Br)c3)c2cc1OC,97%
7,O=C1Nc2cc(Br)ccc2/C1=C1/Nc2ccccc2/C1=N\O,81%
8,COc1cc2ncnc(Nc3ccc(NC(=O)c4ccccc4)cc3)c2cc1OC,109%
9,Nc1cccc(-c2cc3c(Oc4cccc(O)c4)ncnc3[nH]2)c1,11%
10,CCC(=O)Nc1ccc2ncnc(Nc3cccc(Br)c3)c2c1,96%
11,O=C1Nc2ccc(Br)cc2/C1=C\c1cc2c([nH]1)CCCC2,99%
12,CN(C)CCCn1cc(C2=C(c3c[nH]c4ccccc34)C(=O)NC2=O)c2ccccc21,102%
13,O=C1Nc2ccccc2/C1=C1/Nc2ccccc2/C1=N\OCCC(O)CO (stereo not given),3%
14,CC[n+]1c(/C=C/N(C)c2ccccc2)n(-c2ccccc2)c2ccc(-c3nc4ccccc4s3)cc21,104%
15,CC(C)n1cnc2/c(=N/c3cccc(Cl)c3)nc(NCCO)[nH]c21,81%
16,Oc1ccc(-c2nc(-c3ccc(F)cc3)c(-c3ccncc3)[nH]2)cc1,99%
17,CC(=O)O/N=C1\C(=C2\C(=O)Nc3cc(Br)ccc32)Nc2ccccc21,92%
18,O=C1NC(=O)c2c1c1c3ccccc3[nH]c1c1[nH]c3cc(Br)ccc3c21,100%
19,CNc1cc2c(Nc3cccc(Br)c3)ncnc2cn1,95%
20,CO[C@H]1C[C@@H]2CC[C@@H](C)[C@@](O)(O2)C(=O)C(=O)N2CCCC[C@H]2C(=O)O[C@H]([C@H](C)C[C@@H]2CC[C@@H](O)[C@H](OC)C2)CC(=O)[C@H](C)/C=C(\C)[C@@H](O)[C@@H](OC)C(=O)[C@H](C)C[C@H](C)/C=C/C=C/C=C/1C,99%
21,Cn1cc(/C=C2\C(=O)Nc3ccc(S(N)(=O)=O)cc32)c2ccccc21,100%
22,CO[C@H]1[C@@H](OC)C[C@H](C)[C@@H](OC)C2=CC(=O)C=C(NC(=O)/C(C)=C/C=C/[C@H](OC)[C@@H](OC(N)=O)/C(C)=C/[C@@H]1C)C2=O,90%
23,O=[N+]([O-])c1ccc(-c2nc(-c3ccc(F)cc3)c(-c3ccncc3)[nH]2)cc1,99%
24,C[C@@H](N)[C@H]1CC[C@H](C(=O)Nc2ccncc2)CC1,96%
25,c1ccc2c(-c3ccncc3)c[nH]c2c1,90%
26,Cc1cc(Nc2nc(-c3ccccc3)nc3ccccc23)n[nH]1,71%
27,COc1cc2ncnc(Nc3ccc(Oc4ccccc4)cc3)c2cc1OC,93%

# Biological target: Serine/threonine-protein kinase 10 (Homo sapiens) (UniProt O94804)
# Conditions: at 1 µM
# Sequence of Serine/threonine-protein kinase 10 (Homo sapiens) (O94804 whole entry, looked up): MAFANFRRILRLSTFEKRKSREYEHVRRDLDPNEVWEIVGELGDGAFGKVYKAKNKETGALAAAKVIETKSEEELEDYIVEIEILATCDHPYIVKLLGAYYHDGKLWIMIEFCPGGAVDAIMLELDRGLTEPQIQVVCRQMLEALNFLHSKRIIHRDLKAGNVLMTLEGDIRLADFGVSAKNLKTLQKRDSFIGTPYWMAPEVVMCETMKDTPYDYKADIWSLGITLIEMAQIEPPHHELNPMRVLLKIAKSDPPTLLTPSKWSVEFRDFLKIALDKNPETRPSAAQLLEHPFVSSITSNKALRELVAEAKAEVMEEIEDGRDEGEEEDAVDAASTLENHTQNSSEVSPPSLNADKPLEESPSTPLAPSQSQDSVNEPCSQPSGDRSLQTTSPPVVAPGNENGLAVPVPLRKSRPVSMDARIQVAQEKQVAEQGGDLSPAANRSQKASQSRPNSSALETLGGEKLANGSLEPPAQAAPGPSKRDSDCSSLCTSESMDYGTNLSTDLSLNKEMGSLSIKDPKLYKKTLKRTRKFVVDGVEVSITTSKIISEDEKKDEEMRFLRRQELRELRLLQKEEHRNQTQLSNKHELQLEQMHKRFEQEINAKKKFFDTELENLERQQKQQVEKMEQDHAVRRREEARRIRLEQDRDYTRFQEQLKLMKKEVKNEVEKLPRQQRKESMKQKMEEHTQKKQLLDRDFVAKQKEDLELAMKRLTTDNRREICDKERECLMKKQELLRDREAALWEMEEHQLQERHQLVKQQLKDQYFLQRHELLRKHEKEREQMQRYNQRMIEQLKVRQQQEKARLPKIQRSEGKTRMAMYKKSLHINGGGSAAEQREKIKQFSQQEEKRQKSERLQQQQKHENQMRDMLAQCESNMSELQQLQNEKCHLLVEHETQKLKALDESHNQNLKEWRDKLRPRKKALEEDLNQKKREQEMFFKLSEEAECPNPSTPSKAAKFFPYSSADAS
row,SMILES,residual activity
1,CCN(CC)CCCCN1c2ccccc2Oc2ccc(Cl)cc21,110%
2,O=C1NC(=O)c2cc(Nc3ccc(F)cc3)c(Nc3ccc(F)cc3)cc21,89%
3,COc1cccc(-c2cc(=O)c3ccccc3o2)c1N,114%
4,Cc1cccc(-c2[nH]c(C(C)(C)C)nc2-c2ccc3c(c2)OCO3)n1,87%
5,c1ccc(-c2n[nH]c3c2oc2ccccc23)cc1,92%
6,N#C/C(=C(\N)Sc1ccc(N)cc1)c1ccccc1C(F)(F)F,69%
7,CC(=O)c1ccc(N2CCOCC2)cc1O,102%
8,COc1cc2ncnc(Nc3ccc(O)c(Br)c3)c2cc1OC,17%
9,O=C1Nc2cc(Br)ccc2/C1=C1/Nc2ccccc2/C1=N\O,72%
10,COc1cc2ncc(-c3ccccc3)nc2cc1OC,90%
11,COc1cc2ncnc(Nc3ccc(NC(=O)c4ccccc4)cc3)c2cc1OC,71%
12,Nc1cccc(-c2cc3c(Oc4cccc(O)c4)ncnc3[nH]2)c1,34%
13,CCC(=O)Nc1ccc2ncnc(Nc3cccc(Br)c3)c2c1,50%
14,O=C1Nc2ccc(Br)cc2/C1=C\c1cc2c([nH]1)CCCC2,74%
15,CCN(CC)C(=O)c1ccc(Nc2nc(OCC3CCCCC3)c3nc[nH]c3n2)cc1,45%
16,CN(C)CCCn1cc(C2=C(c3c[nH]c4ccccc34)C(=O)NC2=O)c2ccccc21,33%
17,N#CC(C#N)=C(N)/C(C#N)=C/c1ccc(O)cc1,98%

row,SMILES,residual activity
1,O=C1Nc2ccccc2/C1=C1/Nc2ccccc2/C1=N\OCCC(O)CO (stereo not given),62%
2,CC[n+]1c(/C=C/N(C)c2ccccc2)n(-c2ccccc2)c2ccc(-c3nc4ccccc4s3)cc21,107%
3,CC(C)n1cnc2/c(=N/c3cccc(Cl)c3)nc(NCCO)[nH]c21,89%
4,Oc1ccc(-c2nc(-c3ccc(F)cc3)c(-c3ccncc3)[nH]2)cc1,92%
5,CC(=O)O/N=C1\C(=C2\C(=O)Nc3cc(Br)ccc32)Nc2ccccc21,53%
6,O=C1NC(=O)c2c1c1c3ccccc3[nH]c1c1[nH]c3cc(Br)ccc3c21,98%
7,CNc1cc2c(Nc3cccc(Br)c3)ncnc2cn1,27%
8,CO[C@H]1C[C@@H]2CC[C@@H](C)[C@@](O)(O2)C(=O)C(=O)N2CCCC[C@H]2C(=O)O[C@H]([C@H](C)C[C@@H]2CC[C@@H](O)[C@H](OC)C2)CC(=O)[C@H](C)/C=C(\C)[C@@H](O)[C@@H](OC)C(=O)[C@H](C)C[C@H](C)/C=C/C=C/C=C/1C,85%
9,Cn1cc(/C=C2\C(=O)Nc3ccc(S(N)(=O)=O)cc32)c2ccccc21,45%
10,CO[C@H]1[C@@H](OC)C[C@H](C)[C@@H](OC)C2=CC(=O)C=C(NC(=O)/C(C)=C/C=C/[C@H](OC)[C@@H](OC(N)=O)/C(C)=C/[C@@H]1C)C2=O,100%
11,N#Cc1cnc2cnc(NCc3cccnc3)cc2c1Nc1ccc(F)c(Cl)c1,96%
12,O=[N+]([O-])c1ccc(-c2nc(-c3ccc(F)cc3)c(-c3ccncc3)[nH]2)cc1,114%
13,Oc1ccc(Nc2nc(-c3ccc(Cl)cc3)cs2)cc1,109%
14,c1ccc2c(-c3ccncc3)c[nH]c2c1,86%
15,Cc1cc(Nc2nc(-c3ccccc3)nc3ccccc23)n[nH]1,50%
16,N#CCCc1ccc2c(c1)-c1[nH]c3ccc([N+](=O)[O-])cc3c1CC(=O)N2,57%
